This note sets out measurements from PubChem BioAssay (NCI).

This is part of a sample that, as a whole, favours compounds with a hit. Of some 83,000 tested, about 20% had one in any assay.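 Treatment: one concentration, 48 hours, 96-well format. Scoring: percent growth, with anything below 10 considered active.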 Calls of active or inactive are those of the source.

The experiment deals with NCI/ADR-RES ovarian. The experiment in a line: NCI-60 one-dose screen, 48 h (100 = growth as untreated, 0 = no growth, -100 = all killed). The note with it: 10 µM unless noted. Here is the method: Growth inhibition of the NCI/ADR-RES human […] tumor cell line is measured as a screen for anti-cancer activity. Cells are grown in 96 well plates and exposed to the test compound for 48 hours. Compounds are tested at a single concentration, which is 10^-5 M for most compounds. The reported endpoint is percent growth (GI% or GIPRCNT), where numbers from 0 - 100% represent growth inhibition, and numbers from -100% - 0 represent cell death. For example, a value of 40 represents 60% growth inhibition. A value of 0 means no net growth occurred over the course of the experiment. A value of -40 indicates 40% of cells at the beginning of the experiment died by the end of the experiment. A value of -100 means all cells are dead at the end of the experiment.
NCI-60 Human Tumor Cell Lines Screen was performed using the standard one-dose NCI protocol, which is described in more detail at https://dtp.cancer.gov/discovery_development/nci-60/default.htm.
Compounds with GIPRCNT values below 10 were considered active. Activity score was based on GIPRCNT using the following formula: […]
Score is 0 for GIPRCNT values of 100 or above, 50 for GIPRCNT values of 0, and 100 for GIPRCNT values of -100.
With `COC1CCN(Cc2ccc3c(NNC(=O)c4cnccn4)nc4cc(F)ccc4n23)C1` (stereo not given), the growth was 24% (inactive).
On to `Cn1cc(-c2cc(N)n3nc(-c4cn(C)c5ccc(Cl)cc45)cc3n2)c2cc(Cl)ccc21`, for which the growth is 73.5% (inactive).
As to `O=c1/c(=C\c2ccc(-c3ccccc3)o2)sc2nc(-c3ccccc3)nn12`, the growth is 101% (inactive).
In the case of `CCN(CC)c1ccc(C=O)c(OCc2cn(CC(=O)Nc3ccc(Cl)cc3)nn2)c1`, the growth is 84.2% (inactive).
Regarding `Cc1nc2cnc(N)c(C#Cc3cncc(C(=O)Nc4ccc(Cl)c(C(F)(F)F)c4)c3)c2nc1C`, the growth is 63.9% (inactive).
Regarding `CC(=O)Oc1ccccc1C(=O)Nc1cc(C(C)C)ccc1C`, the growth was 9.16% (active).
With `O=C(N/N=C/c1ccc([N+](=O)[O-])o1)c1[nH]c2ccc(Br)cc2c1-c1ccccc1`, the growth is 18.7% (inactive).
`COc1cc2nc(-c3ccc(C)cc3)cc(OCCCNCC3CCCO3)c2cc1OC` (stereo not given): the growth is 54.8% (inactive).
On to `N#Cc1c(-c2ccc(Cl)cc2)nc(SCc2ccccc2)nc1N1CCNCC1`, for which the growth is 65.6% (inactive).
Consider `c1ccc2c(NCCCN3CCOCC3)c3oc4ccccc4c3nc2c1`, for which the growth is 7.98% (active).
As for `COc1ccc(-c2nc3ccc(-c4nnc(SCC(=O)Nc5ccc(C(=O)/C=C/c6ccccc6)cc5)o4)cc3[nH]2)cc1OC`, the growth is 110% (inactive).
With `Cc1cc2nc3c4cc(Cl)ccc4n(CC(=O)NCCN(C)C)c3nc2cc1C`, the growth was 55.4% (inactive).
Take `O=C(N/N=C/c1ccc([N+](=O)[O-])s1)c1[nH]c2ccc(Br)cc2c1-c1ccccc1`: the growth was 17.3% (inactive).
In the case of `O=C(CSc1nc2sc3c(c2c(=O)n1-c1ccc(Cl)cc1)CCCC3)NNC(=O)Nc1ccc(Cl)c(C(F)(F)F)c1`, the growth is 61% (inactive).
Turning to `Cc1sc2nc(NCc3ccccc3Cl)[nH]c(=O)c2c1C`, the growth is 104% (inactive).
The figure for `COc1ccc(-c2csc(N/N=C/c3c(-c4ccc(S(C)(=O)=O)cc4)nc4ccccn34)n2)cc1` is 110% (inactive); for `CC(=O)Oc1ccccc1C(=O)Nc1ccc(C(=O)/C=C/c2cccs2)cc1` it is 106% (inactive); for `COc1ccc(N/N=C/c2c(-c3ccc(S(C)(=O)=O)cc3)nc3ccccn23)cc1` it is 34% (inactive).
`CCN1CCN(S(=O)(=O)c2oc(-c3ccc(Cl)cc3)nc2C#N)CC1`: the growth is 96% (inactive).
The figure for `COC(=O)C1CCCN(S(=O)(=O)/N=C2\NC(=O)NC2=C(Cl)Cl)C1` (stereo not given) is 111% (inactive); for `CN(C)S(=O)(=O)c1oc(-c2ccccc2)nc1C#N` it is 107% (inactive).
Regarding `O=C(CSc1nc2sc3c(c2c(=O)n1-c1ccc(Cl)cc1)CCCC3)NNC(=O)Nc1cccc(C(F)(F)F)c1`, the growth was 32.2% (inactive).
The figure for `COc1cc(OC)c(C2SCC(=O)N2Nc2ncnc3ccccc23)cc1OC` (stereo not given) is 104% (inactive).
For the compound `C[C@@H](Nc1c(C#N)cnc2ccc(-c3cnc(N)nc3)cc12)c1ccccc1`, the growth is 22.5% (inactive).
For the compound `COc1cccc(COc2ccc(/C=C3/C(=O)Nc4cc(Cl)ccc43)cc2)c1`, the growth is 90.3% (inactive).
Take `O=C(c1ccc(Cl)cc1)C1[C@H](c2ccc(Cl)cc2)[C@@H](c2ccccc2)NC12C(=O)Nc1ccc(Br)cc12` (stereo not given in full): the growth was 28.8% (inactive).
For the compound `Cc1c(NC(=O)CSc2nc3sc4c(c3c(=O)n2-c2ccc(Cl)cc2)CCCC4)c(=O)n(-c2ccccc2)n1C`, the growth was 101% (inactive).
For the compound `C#Cc1nc(C2=C(C)C(O)CC2)cs1` (stereo not given), the growth was 35.9% (inactive).
As to `CN1CCc2c(sc3ncnc(N/N=C/c4ccc(Cl)c(Cl)c4)c23)C1`, the growth was 29.6% (inactive).
For `COc1ccc(/C=C2\SC(=Nc3cc(C)[nH]n3)NC2=O)cc1`, the growth was 98.3% (inactive).
Regarding `Cc1cccc(/C=C/c2nn3c(-c4ccco4)nnc3s2)c1`, the growth was 91.6% (inactive).
Regarding `O=c1[nH]c2ccccc2cc1CSc1ccccc1Nc1nccc(-c2ccc(C(F)(F)F)cc2)n1`, the growth is 63.2% (inactive).
Consider `CSCCC(C(=O)O)N1C(=O)/C(=C/c2ccc(O)c(O)c2)SC1=S` (stereo not given), for which the growth is 108% (inactive).
Consider `CC(C)(C)Nc1nc2c(OCCc3ccccc3)cccn2c1-c1ccc(O)cc1`, for which the growth is 50.4% (inactive).
Turning to `O=C(NNc1nc2cc(F)ccc2n2c(CN3CC4(COC4)C3)ccc12)c1cnccn1`, the growth was 22% (inactive).
For the compound `COc1ccc(-c2nn3c(-c4ccccc4F)nnc3s2)cc1`, the growth was 21.3% (inactive).
The value for `COc1cc(OC)c(C2C(Cl)C(=O)N2Nc2ncnc3ccccc23)cc1OC` (stereo not given) was 105% (inactive); that for `COc1ccccc1C(=O)CSc1nc(Nc2ccc(S(N)(=O)=O)cc2)c2ccccc2n1` was 106% (inactive).
The figure for `CN1C(=O)N(c2ccccc2)C2N=C(N/N=C/c3ccccc3)SC21` (stereo not given) is 30.7% (inactive).
For the compound `CCOC(=O)c1csc(NC(=O)CSc2nc3sc4c(c3c(=O)n2-c2ccc(Cl)cc2)CCCC4)n1`, the growth was 107% (inactive).
